Test results as given in PubChem BioAssay AID651640 (Broad Institute, 2012).
“And” between values parts separate entries of the source, which are not always exact repeats. Identical values can stand only once. Out of some 350,000 compounds screened, about 6,000 (1.7%) were called active. Not shown: some 5% with an inconclusive outcome. No stated cut-off is given here; in the data, active means CPE inhibition above about 20% (passing the limit was not always enough); inconclusive means no clear call, values can overlap the other calls; tested in BHK-21 cells. Only a selection was taken, and actives are over-represented in it overall. A structure can be active in one record and inactive in another.

assay: protection of cells from dengue 2 killing – plate reader, single concentration, primary screen (AID 651640); settings: DENV2-infected cells, cytopathic effect rescue, at 9.99 µM, stronger effect = higher value;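 further: 0% = median of neutral control wells and 100% = median of positive control wells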

| Compound | CPE inhibition |
| --- | --- |
| Cc1ccc(CC2(C)C(=O)Nc3ccc(OC(F)(F)F)cc32)cc1 (configuration not stated) | 6.39% (inactive) |
| COc1ccc2c3c([nH]c2c1)[C@H](CO)N(Cc1ccccc1Cl)CC31CN(C(=O)C2CC2)C1 | 53.5% (active) |
| CN1C(=O)c2cc(NC(=O)C3CCCC3)ccc2OC[C@H]2O[C@@H](CC(=O)NCCc3ccncc3)CC[C@H]21 | 5.23% (inactive) |
| C[C@@H]1CN([C@@H](C)CO)C(=O)Cc2cc(NC(=O)CCCCCC(=O)Nc3ccccc3N)ccc2O[C@H]1CN(C)Cc1ccc(Cl)c(Cl)c1 | 35.5% (active) |
| C[C@@H]1CN([C@@H](C)CO)C(=O)c2cc(C#Cc3ccncc3)cnc2O[C@@H]1CN(C)C(=O)CN(C)C | -5.91% (inactive) |
| Cc1noc(C)c1NC(=O)N(C)C[C@@H]1Oc2cc(Br)ccc2S(=O)(=O)N([C@@H](C)CO)C[C@H]1C | 21.5% (active) and 2.3% (inactive) |
| COc1cccc(S(=O)(=O)N2C[C@@H](O)COC[C@H]3O[C@H](CC(=O)N4CCCCC4)CC[C@@H]32)c1 | -9.51% (inactive) |
| O=C(CC1CC1)N1[C@H](CO)[C@@H]2c3ccccc3N(S(=O)(=O)c3ccc(F)cc3)C[C@@H]21 | -3.84% (inactive) |
| O=C(NCc1ccncc1)c1cccc(NS(=O)(=O)c2ccc(F)c(F)c2)c1 | 41.4% (active) |
| Nc1nc(SCC(=O)Nc2cc(C(F)(F)F)ccc2Cl)[nH]c(=O)c1NC(=O)c1ccco1 | -1.74% (inactive) |
| O=C(C[C@H]1CC[C@H]2[C@@H](COC[C@H](O)CN2Cc2nccs2)O1)NCc1ccc(Oc2ccccc2)cc1 | 3.47% (inactive) |
| Cc1ccccc1OCCC(=O)OCC(=O)NCCc1ccc(S(N)(=O)=O)cc1 | 47.5% (active) |
| COCC#Cc1cnc2c(c1)C(=O)N([C@@H](C)CO)C[C@@H](C)[C@@H](CN(C)C(=O)Nc1ccc(OC)cc1)O2 | -9.58% (inactive) |
| C[C@@H](NC(=O)C[C@@H]1CC[C@@H]2[C@H](COC[C@@H](O)CN2C(=O)Nc2cccc(F)c2)O1)c1ccccc1 | 24.3% (active) |
| O=C(NC1CCCC1)[C@H]1[C@H](CO)[C@H]2Cn3c(cccc3=O)[C@H]2N1C(=O)NC1CCCC1 | 1.25% (inactive) |
| O=c1cc(-c2ccccc2)[nH]c2cc(F)ccc12 | -7.41% (inactive) |
| O=C(c1ccc2c(c1)OCO2)N1CC(=O)N2[C@H](C1)[C@@H](c1ccc(C#Cc3ccccc3)cc1)[C@@H]2CO | 11.6% (inactive) |
| CCCC#Cc1ccc([C@@H]2[C@@H](C#N)N(C(=O)C3CC3)[C@H]2CO)cc1 | -11.5% (inactive) |
| C[C@@H]1CCCCO[C@H](CN(C)CC2CCCCC2)[C@H](C)CN([C@H](C)CO)C(=O)c2cc(NS(=O)(=O)c3ccc(F)cc3)ccc2O1 | -1.47% (inactive) |
| CC(C)CC#Cc1ccc2c(c1)O[C@H](CN(C)C(=O)CC1CC1)[C@@H](C)CN([C@@H](C)CO)S2(=O)=O | 0.266% (inactive) |
| CCOC(=O)c1c(NC(=O)Cn2nc(C(F)(F)F)cc2C)sc2c1CCC2 | -2.63% (inactive) |
| C[C@H]1CN([C@@H](C)CO)C(=O)c2cccc(NC(=O)C3CCOCC3)c2O[C@H]1CN(C)S(C)(=O)=O | 12.7% (inactive) |
| C[C@H]1CN([C@@H](C)CO)S(=O)(=O)c2ccc(-c3ccncc3)cc2O[C@H]1CN(C)S(C)(=O)=O | 8.89% (inactive) |
| C[C@H]1CN([C@@H](C)CO)C(=O)Cc2cc(NC(=O)Nc3cccc4ccccc34)ccc2O[C@@H]1CN(C)C | 25.6% (active) |
| CCc1ccc(C(=O)CSc2nnc(C)c(=O)[nH]2)cc1 | -2.63% (inactive) |
| C[C@H](CO)N1C[C@H](C)[C@H](CN(C)S(=O)(=O)c2cccs2)Oc2c(NS(=O)(=O)c3ccc(Cl)cc3)cccc2C1=O | 24.5% (active) |

| Compound | CPE inhibition |
| --- | --- |
| Cc1[nH]c2ccccc2c1CC(=O)Nc1ccc(Nc2cccnc2)c(-c2cccc(Cl)c2)c1 | -3.53% (inactive) |
| C[C@H]1CN([C@@H](C)CO)C(=O)c2cc(Br)cnc2O[C@@H]1CN(C)C(=O)c1ccccc1F | 2.37% (inactive) |
| COc1ccc(OC)c(C(=O)c2ccc(Cl)cc2)c1 | 1.87% (inactive) |
| C[C@@H]1CN([C@H](C)CO)S(=O)(=O)c2ccc(-c3ccncc3)cc2O[C@@H]1CN(C)C(=O)CN(C)C | -2.24% (inactive) |
| CCOc1ccc(C(=O)Nc2ccc(CN3CCOCC3)cc2)cc1Cl | 29.8% (active) |
| O=C(Nc1ccccc1)N[C@@H]1CC[C@H](CCn2cc(C3(O)CCCC3)nn2)O[C@@H]1CO | -11.6% (inactive) |
| C[C@H]1CN([C@@H](C)CO)C(=O)c2cccc(NC(=O)Nc3cccc4ccccc34)c2O[C@@H]1CN(C)C(=O)NC1CCCCC1 | 43.8% (active) |
| CC1(C)CC(=O)C=C(c2ccc(Cl)c(C(F)(F)F)c2)C1 | 1.16% (inactive) |
| O=C(CSc1ncnc2sccc12)N1CCN(C(=O)c2cccs2)CC1 | 2.68% (inactive) |
| C[C@@H]1CCCCO[C@@H](CN(C)C(=O)NC2CCCCC2)[C@@H](C)CN([C@@H](C)CO)C(=O)c2cc(NC(=O)C3CCCCC3)ccc2O1 | -1.85% (inactive) |
| Cc1cc(C(=O)CCC(=O)NNC(=O)c2ccccc2O)c(C)s1 | -2.6% (inactive) |
| COc1ccc(NC(=O)N(C)C[C@H]2Oc3c(NC(=O)Nc4cccc5ccccc45)cccc3C(=O)N([C@H](C)CO)C[C@@H]2C)cc1 | 15.2% (inactive) |
| COc1cccc(S(=O)(=O)N[C@H]2CC[C@H](CC(=O)NC3CCC3)O[C@H]2CO)c1 | -5.34% (inactive) |
| C[C@H]([C@@H](O)[C@@H](O)[C@@H](C)C(C)(C)C)[C@H]1CC[C@H]2C3CC[C@H]4C[C@H](OS(=O)(=O)O)[C@@H](OS(=O)(=O)O)C[C@]4(C)[C@H]3CC[C@]12C (some centres not stated) | -2.49% (inactive) |
| COc1cccc(-c2ccc(C3[C@H]4CNC[C@@H]3N4C(=O)Nc3ccc(F)cc3)cc2)c1 (some centres not stated) | -1.4% (inactive) and 18.6% (inactive) |
| O=C(NC1CCC1)[C@H]1[C@H](CO)[C@H]2Cn3c(ccc(C4=CCCCC4)c3=O)[C@@H]1N2CC1CC1 | -0.675% (inactive) |
| CCCNC(=O)C[C@@H]1CC[C@H]2[C@@H](COC[C@H](O)CN2C(=O)Nc2ccc(Cl)c(Cl)c2)O1 | 2.89% (inactive) |
| C[C@H](CO)N1C[C@H](C)[C@H](CN(C)S(=O)(=O)c2cn(C)cn2)Oc2ccc(N(C)C)cc2C1=O | 6.45% (inactive) |
| CCCC(=O)Nc1ccc2c(c1)OC[C@H](C)N(C(=O)C1CCCC1)C[C@@H](C)[C@H](OC)CN(C)C2=O | -8.69% (inactive) |
| OC[C@H]1[C@H](c2ccc(-c3ccccc3F)cc2)[C@H]2CN(Cc3cncnc3)CCCCN21 | 45.6% (active) |
| CCCCCCNC(=O)O[C@]12C[C@@H](C(=O)OC)[C@@H](C(=O)OC)C[C@@]1(O)CN(S(=O)(=O)c1ccc(C)cc1)C2 | -1.36% (inactive) |
| O=C(CN1CCOCC1)N1C[C@@H]2N[C@H](C1)C2c1ccc(-c2ccncc2)cc1 (some centres not stated) | -7.01% (inactive) |
| COc1ccccc1CNC(=O)C[C@H]1CC[C@@H]2[C@H](COC[C@H](O)CN2Cc2ccccc2)O1 | -0.546% (inactive) |
| CCNC[C@@H]1[C@@H](c2ccccc2)[C@@H](CO)N1C(=O)Cc1ccccn1 | -0.972% (inactive) |
| CCCNC(=O)c1cc2c(c(-c3cccc(-c4ccc(C#N)cc4)c3)n1)[C@@H](CCO)N(C(=O)CC)C2 | 4.99% (inactive) |
| COc1ccccc1-c1cn(CC[C@H]2CC[C@@H](NC(=O)CCN3CCCCC3)[C@@H](CO)O2)nn1 | -1.83% (inactive) |

| Compound | CPE inhibition |
| --- | --- |
| O=S(=O)(NC[C@H]1[C@@H](c2ccccc2)[C@@H](CO)N1CC1CC1)c1ccccc1 | 8.65% (inactive) |
| CCCNC(=O)Nc1ccc2c(c1)OC[C@H](C)N(Cc1ccccc1)C[C@H](C)[C@H](OC)CN(C)C2=O | 14.2% (inactive) |
| C[C@@H]1CN([C@H](C)CO)C(=O)c2cccc(NC(=O)Nc3ccc(F)cc3)c2O[C@@H]1CN(C)C(=O)Nc1ccc(C(F)(F)F)cc1 | 2.25% (inactive) |
| COc1cc2c(cc1OC)C(Nc1ccc(S(N)(=O)=O)cc1)=NC(C)(C)C2 | 23.5% (active) |
| O=C(C[C@H]1CC[C@H]2[C@@H](COC[C@@H](O)CN2Cc2ccccc2)O1)N[C@@H]1CCN(Cc2ccccc2)C1 | 17.9% (inactive) |
| O=C(C[C@H]1CC[C@H]2[C@@H](COC[C@H](O)CN2CCC(F)(F)F)O1)N1CCC(Cc2ccccc2)CC1 | 0.858% (inactive) |
| O=C(C1CCCN(S(=O)(=O)c2ccccc2)C1)N1CCN(c2ccc(F)cc2)CC1 (configuration not stated) | -0.979% (inactive) |
| C/C=C(\C)C(=O)N1CC2(CC(c3cccc(NC(=O)CCCCC)c3)=NO2)C[C@@H]1C(N)=O (some centres not stated) | 85.8% (active) |
| C/C=C/c1ccc([C@H]2[C@@H](CO)N(C(=O)NCCC)[C@H]2CN(C)C(C)=O)cc1 | -22.2% (inactive) |
| CN1[C@@H]2c3ccc(-c4cccc(F)c4)c(=O)n3C[C@@H]2[C@@H](CO)[C@@H]1C(=O)NC1CCC1 | -3.71% (inactive) |
| CCOc1ccccc1Nc1ccc(C(=O)O)cc1[N+](=O)[O-] | 2.94% (inactive) |
| CCOC(=O)c1c(NC(=O)CSc2cn(CC)c3ccccc23)sc2c1CCC2 | 5.51% (inactive) |
| CNC[C@@H]1OCCCC[C@H](C)Oc2ccc(NC(=O)Nc3ccc(OC)cc3)cc2C(=O)N([C@H](C)CO)C[C@@H]1C | 7.49% (inactive) |
| CCN(CC(=O)NCc1cccs1)C(=O)/C=C/c1ccc(C)cc1 | 13.7% (inactive) |
| CC(C)NC(=O)Nc1cccc2c1O[C@H](CN(C)Cc1ccccc1)[C@H](C)CN([C@H](C)CO)C2=O | 1.48% (inactive) |
| COc1ccc2c3c([nH]c2c1)[C@@H](CO)N(Cc1cccc(F)c1)CC31CN(CC2CC2)C1 | 2.63% (inactive) |
| CC(C)NC(=O)N1C[C@@H]2[C@H](c3ccccc31)[C@@H](CO)N2Cc1ccc(Cl)cc1 | 47.3% (active) |
| O=C(NCCCCc1ccccc1)C1CC(c2ccc([N+](=O)[O-])cc2)=NO1 (configuration not stated) | 15.1% (inactive) |
| COc1ccc2c3c(n(C)c2c1)[C@@H](CO)N(C(=O)c1cccnc1)CC31CCN(C(=O)c2cccnc2)CC1 | -1.97% (inactive) |
| COC(=O)[C@]12C[C@H](CC(=O)NCCCCc3ccccc3)C(=O)N(Cc3ccc4c(c3)OCO4)C1=C[C@H](C(C)(C)C)O[C@@H]2C | 1.32% (inactive) |
| CCC(=O)N1[C@@H](CO)[C@@H]2c3ccccc3N(C(=O)c3ccccc3F)C[C@@H]21 | 26.9% (active) |
| COc1ccc(NC(=O)Nc2ccc3c(c2)C(=O)N([C@H](C)CO)C[C@@H](C)[C@@H](CN(C)C(=O)NC(C)C)OCCCC[C@H](C)O3)cc1 | 4.29% (inactive) |
| C[C@@H]1CN([C@H](C)CO)C(=O)c2cc(NS(C)(=O)=O)ccc2O[C@@H]1CN(C)S(C)(=O)=O | -0.244% (inactive) |
| O=C(NCc1ccccc1)[C@H]1CCCN1C(=O)[C@H]1CCCN1C(=O)c1cc(F)cc(F)c1 | -4.56% (inactive) |
| COc1cccc(NC(=O)N(C)C[C@H]2Oc3cc(/C=C/c4ccccc4)ccc3S(=O)(=O)N([C@H](C)CO)C[C@@H]2C)c1 | 1.83% (inactive) |
